Data taken from the supplement of paper PMC10849652.
About 7,900 targets were measured; listed, in parts, are those with a hit and a random draw of the rest. About 0.6% of all pairs of compound and target were hits. Unmarked numbers belong to inactive results.

What was measured:
Test in all cases: log2 fold change, soluble protein after heating vs DMSO (PISA); higher = thermal stabilisation; K562 cells, 10 uM, 30 min; active = over 0.2 and 3.5 SD of the protein, either way, in both replicates (recomputed)
IRAK-1-4 Inhibitor I = compound: C1COCCN1CCN2C3=CC=CC=C3N=C2NC(=O)C4=CC(=CC=C4)[N+](=O)[O-] [IRAK-1-4 Inhibitor I]
Summary of the method: (§1)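 K562 cells (2×10^6 cells/mL) were treated with 10 μM compound for 30 min, and aliquots were heated for 3 min over 48°C-58°C. Pooled aliquots were extracted in PBS with 0.5% NP-40 at 4°C, and the supernatant after 21,000xg for 90 min was measured by TMTpro 16plex LC-MS/MS with channel sums equalised. Reported thermal stability, relative to control samples and from duplicates, is a log2 fold change.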

ibrutinib = compound: C=CC(=O)N1CCC[C@@H](n2nc(-c3ccc(Oc4ccccc4)cc3)c3c(N)ncnc32)C1 [ibrutinib]
Summary of the method: as §1

[1] = compound: CC(=O)c1cnc2ccc(-c3cc(Cl)c(O)c(Cl)c3)nc2c1N[C@H]1CC[C@H](CN(C)C)CC1
Summary of the method: as §1

ralimetinib = compound: CC(C)(C)Cn1c(N)nc2ccc(-c3[nH]c(C(C)(C)C)nc3-c3ccc(F)cc3)nc21 [ralimetinib]
Summary of the method: as §1

[2] = compound: CC(C)(O)CC(=O)NCCn1ccc2ncnc(Nc3ccc(Oc4cccc(C(F)(F)F)c4)c(Cl)c3)c21
Summary of the method: as §1

[3] = compound: CC(C)C1=C2N=C(C=C(N2N=C1)NCC3=CC=CC=C3)NCCCCCCN
Summary of the method: as §1

[4] = compound: CC(C)C[C@@H](C=O)NC(=O)[C@H](CC(C)C)NC(=O)[C@H](CC(C)C)NC(=O)OCc1ccccc1
Summary of the method: as §1

pinometostat = compound: CC(C)N(C[C@H]1O[C@@H](n2cnc3c(N)ncnc32)[C@H](O)[C@@H]1O)[C@H]1C[C@@H](CCc2nc3cc(C(C)(C)C)ccc3[nH]2)C1 [pinometostat]
Summary of the method: as §1

[5] = compound: CC1=C(C(CC(=O)N1)C2=CC=C(C=C2)C(F)(F)F)C(=O)NC3=C(C=C4C(=C3)C=NN4)F
Summary of the method: as §1

[6] = compound: CC1=C(C2=C(C=C1)C(=O)C3=CC=CC=C3N2CCCN)C
Summary of the method: as §1

UniProt Q969X6, sequence (Q969X6 whole entry, looked up): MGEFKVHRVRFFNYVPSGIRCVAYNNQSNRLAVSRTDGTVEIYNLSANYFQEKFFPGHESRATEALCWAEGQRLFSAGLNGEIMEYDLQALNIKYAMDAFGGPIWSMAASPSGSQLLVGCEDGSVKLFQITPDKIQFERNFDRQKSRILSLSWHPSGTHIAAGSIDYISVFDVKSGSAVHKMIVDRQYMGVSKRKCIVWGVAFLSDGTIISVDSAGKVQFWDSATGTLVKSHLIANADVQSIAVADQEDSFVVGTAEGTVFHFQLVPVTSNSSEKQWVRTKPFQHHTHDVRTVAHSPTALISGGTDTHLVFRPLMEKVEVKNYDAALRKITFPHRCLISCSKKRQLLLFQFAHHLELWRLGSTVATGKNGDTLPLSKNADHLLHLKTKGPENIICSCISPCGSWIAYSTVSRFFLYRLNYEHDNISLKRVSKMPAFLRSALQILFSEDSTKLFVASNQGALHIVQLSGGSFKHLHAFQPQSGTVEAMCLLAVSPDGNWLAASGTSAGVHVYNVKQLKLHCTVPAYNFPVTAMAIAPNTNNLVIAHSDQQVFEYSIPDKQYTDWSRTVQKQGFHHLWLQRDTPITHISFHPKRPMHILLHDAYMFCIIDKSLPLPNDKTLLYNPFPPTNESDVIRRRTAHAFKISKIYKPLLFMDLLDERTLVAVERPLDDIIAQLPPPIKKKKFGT
UniProt Q969T4, sequence (Q969T4 whole entry, looked up): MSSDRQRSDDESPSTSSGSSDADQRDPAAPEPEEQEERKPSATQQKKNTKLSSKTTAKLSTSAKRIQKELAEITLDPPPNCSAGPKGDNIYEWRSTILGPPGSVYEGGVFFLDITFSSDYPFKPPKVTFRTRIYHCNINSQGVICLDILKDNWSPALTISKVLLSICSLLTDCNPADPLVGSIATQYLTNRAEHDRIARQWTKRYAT
UniProt P02585, sequence (P02585 whole entry, looked up): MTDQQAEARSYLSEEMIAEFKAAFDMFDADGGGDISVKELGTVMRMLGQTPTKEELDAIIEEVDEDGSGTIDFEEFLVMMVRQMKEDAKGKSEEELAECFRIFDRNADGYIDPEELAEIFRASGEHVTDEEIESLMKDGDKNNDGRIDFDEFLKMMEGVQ
UniProt A0PJW6, sequence (A0PJW6 whole entry, looked up): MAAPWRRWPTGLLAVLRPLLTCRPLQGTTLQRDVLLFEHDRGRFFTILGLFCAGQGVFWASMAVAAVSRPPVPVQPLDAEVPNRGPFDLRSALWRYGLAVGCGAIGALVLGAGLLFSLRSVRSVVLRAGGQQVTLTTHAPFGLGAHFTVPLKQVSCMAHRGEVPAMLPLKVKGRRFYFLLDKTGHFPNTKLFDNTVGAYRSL
UniProt Q9Y2L5, sequence (Q9Y2L5 whole entry, looked up): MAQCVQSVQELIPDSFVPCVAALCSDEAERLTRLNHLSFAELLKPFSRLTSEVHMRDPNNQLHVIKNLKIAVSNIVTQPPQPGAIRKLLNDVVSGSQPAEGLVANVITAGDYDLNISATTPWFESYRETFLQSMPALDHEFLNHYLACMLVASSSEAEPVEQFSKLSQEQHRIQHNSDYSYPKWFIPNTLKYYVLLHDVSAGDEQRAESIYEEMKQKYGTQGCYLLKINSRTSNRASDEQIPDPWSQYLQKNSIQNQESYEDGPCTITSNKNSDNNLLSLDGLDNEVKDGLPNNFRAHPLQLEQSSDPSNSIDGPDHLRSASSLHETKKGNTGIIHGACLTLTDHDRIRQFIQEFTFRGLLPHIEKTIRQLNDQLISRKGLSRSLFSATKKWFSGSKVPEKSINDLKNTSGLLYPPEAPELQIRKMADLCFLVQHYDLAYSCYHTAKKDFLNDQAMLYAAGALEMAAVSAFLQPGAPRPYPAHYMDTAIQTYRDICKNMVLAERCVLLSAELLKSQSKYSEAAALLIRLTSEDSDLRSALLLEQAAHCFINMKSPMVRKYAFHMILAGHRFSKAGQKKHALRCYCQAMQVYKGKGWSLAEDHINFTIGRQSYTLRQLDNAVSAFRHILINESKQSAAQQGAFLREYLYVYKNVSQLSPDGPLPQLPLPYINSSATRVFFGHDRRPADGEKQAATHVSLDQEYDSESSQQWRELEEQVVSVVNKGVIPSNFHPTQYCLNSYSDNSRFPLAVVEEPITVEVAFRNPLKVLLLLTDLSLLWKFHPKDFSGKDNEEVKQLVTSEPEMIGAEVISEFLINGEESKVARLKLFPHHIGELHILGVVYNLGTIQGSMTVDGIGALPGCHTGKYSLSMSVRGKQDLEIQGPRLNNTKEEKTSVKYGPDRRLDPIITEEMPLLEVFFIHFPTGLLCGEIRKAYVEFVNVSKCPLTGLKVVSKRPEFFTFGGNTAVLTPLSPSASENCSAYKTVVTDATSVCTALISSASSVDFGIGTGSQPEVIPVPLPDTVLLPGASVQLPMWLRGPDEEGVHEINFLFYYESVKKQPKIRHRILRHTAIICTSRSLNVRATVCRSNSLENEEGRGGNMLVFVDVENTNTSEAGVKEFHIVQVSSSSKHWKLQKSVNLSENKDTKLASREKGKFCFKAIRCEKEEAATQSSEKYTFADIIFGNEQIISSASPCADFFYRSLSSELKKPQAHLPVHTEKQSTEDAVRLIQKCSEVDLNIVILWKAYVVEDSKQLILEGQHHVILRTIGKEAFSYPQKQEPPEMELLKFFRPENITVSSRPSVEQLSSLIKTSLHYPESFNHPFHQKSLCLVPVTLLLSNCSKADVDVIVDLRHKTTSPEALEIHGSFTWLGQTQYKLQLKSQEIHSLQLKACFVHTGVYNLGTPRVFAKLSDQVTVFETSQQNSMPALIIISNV
UniProt P0CG48, sequence (P0CG48 whole entry, looked up): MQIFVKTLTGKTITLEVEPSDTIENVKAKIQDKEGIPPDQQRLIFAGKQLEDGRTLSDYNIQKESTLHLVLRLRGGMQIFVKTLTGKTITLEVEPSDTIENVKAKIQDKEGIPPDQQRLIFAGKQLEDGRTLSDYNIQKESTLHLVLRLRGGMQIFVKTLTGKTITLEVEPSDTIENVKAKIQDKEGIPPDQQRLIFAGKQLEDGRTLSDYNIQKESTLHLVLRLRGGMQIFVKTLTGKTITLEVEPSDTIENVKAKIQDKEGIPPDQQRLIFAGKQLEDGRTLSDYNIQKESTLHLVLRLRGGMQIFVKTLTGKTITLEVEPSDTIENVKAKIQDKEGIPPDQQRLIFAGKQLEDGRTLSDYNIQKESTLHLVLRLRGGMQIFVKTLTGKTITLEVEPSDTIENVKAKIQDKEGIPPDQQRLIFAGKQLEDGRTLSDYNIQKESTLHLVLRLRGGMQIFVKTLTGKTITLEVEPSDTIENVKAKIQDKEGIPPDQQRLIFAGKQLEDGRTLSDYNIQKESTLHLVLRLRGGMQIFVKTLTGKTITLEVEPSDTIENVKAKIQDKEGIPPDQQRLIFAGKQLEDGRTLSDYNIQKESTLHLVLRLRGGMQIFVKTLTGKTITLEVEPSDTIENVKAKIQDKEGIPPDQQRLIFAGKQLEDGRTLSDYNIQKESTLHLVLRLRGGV
UniProt Q86UV5, sequence (Q86UV5 whole entry, looked up): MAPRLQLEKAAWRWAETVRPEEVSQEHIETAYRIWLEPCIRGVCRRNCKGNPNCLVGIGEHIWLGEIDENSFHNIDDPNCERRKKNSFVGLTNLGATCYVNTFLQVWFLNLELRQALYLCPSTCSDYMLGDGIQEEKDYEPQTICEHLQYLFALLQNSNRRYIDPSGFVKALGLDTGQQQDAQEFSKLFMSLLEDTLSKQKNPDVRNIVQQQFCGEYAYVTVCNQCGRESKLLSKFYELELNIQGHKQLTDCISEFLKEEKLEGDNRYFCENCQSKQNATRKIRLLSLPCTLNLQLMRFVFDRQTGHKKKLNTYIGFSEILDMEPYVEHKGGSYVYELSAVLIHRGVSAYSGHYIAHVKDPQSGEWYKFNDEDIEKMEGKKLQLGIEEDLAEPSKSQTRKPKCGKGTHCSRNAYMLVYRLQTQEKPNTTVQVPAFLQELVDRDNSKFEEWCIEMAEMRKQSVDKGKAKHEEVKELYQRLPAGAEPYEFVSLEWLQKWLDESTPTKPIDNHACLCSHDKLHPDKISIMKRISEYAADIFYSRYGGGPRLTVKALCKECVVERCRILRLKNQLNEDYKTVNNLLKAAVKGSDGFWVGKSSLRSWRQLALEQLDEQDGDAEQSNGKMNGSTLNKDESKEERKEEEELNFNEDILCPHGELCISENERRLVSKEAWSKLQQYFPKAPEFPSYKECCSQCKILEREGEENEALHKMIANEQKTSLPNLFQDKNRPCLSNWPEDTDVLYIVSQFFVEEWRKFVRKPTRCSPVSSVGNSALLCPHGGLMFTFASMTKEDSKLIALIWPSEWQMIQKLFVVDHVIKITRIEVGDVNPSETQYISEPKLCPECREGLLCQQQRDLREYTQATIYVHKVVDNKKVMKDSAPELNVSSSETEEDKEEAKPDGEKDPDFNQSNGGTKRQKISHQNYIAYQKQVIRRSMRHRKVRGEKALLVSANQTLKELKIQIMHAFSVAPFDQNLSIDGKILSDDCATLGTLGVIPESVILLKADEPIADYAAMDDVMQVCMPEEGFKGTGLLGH
UniProt Q6VEQ5, sequence (Q6VEQ5 whole entry, looked up): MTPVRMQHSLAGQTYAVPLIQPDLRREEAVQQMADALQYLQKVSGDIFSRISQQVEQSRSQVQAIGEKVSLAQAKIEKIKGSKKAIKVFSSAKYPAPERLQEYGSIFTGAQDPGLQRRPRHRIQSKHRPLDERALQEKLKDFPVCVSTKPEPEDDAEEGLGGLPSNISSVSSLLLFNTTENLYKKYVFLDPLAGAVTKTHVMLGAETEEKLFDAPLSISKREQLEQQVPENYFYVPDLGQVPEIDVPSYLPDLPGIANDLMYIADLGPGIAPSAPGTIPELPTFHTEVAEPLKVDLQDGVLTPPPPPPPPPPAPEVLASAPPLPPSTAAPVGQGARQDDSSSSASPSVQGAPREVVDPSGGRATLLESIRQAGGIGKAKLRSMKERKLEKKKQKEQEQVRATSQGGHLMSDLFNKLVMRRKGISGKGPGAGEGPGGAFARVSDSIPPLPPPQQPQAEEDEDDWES
UniProt Q15388, sequence (Q15388 whole entry, looked up): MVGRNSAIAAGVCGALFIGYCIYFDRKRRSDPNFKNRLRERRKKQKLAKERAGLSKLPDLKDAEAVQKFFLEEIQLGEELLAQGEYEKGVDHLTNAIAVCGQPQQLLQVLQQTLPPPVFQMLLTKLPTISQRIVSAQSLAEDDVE

Target	log2 fold change (IRAK-1-4 Inhibitor I)	log2 fold change (ibrutinib)	log2 fold change [1]	log2 fold change (ralimetinib)	log2 fold change [2]	log2 fold change [3]	log2 fold change [4]	log2 fold change (pinometostat)	log2 fold change [5]	log2 fold change [6]
WASH2P (UniProt Q6VEQ5)	0.001	-0.049	0.052	0.022	0.048	-0.234 (active)	0.025	-0.016	-0.022	0.026
WDR7 (UniProt Q9Y4E6)	-0.112	-0.027	-0.078	0.067	-0.141	-0.429 (active)	0.1	0.062	0.029	0.122
TOMM20 (UniProt Q15388)	0.006	0	0.003	-0.017	0.118	-0.343 (active)	0.047	0.022	-0.021	0.018
UTP4 (UniProt Q969X6)	0.003	0.002	0.02	-0.07	0.045	0.233 (active)	-0.014	-0.017	-0.019	0.343 (active)
VPS33A (UniProt Q96AX1)	-0.017	-0.021	-0.001	0.048	-0.065	-0.299 (active)	0.054	0.099	0.035	0.005
USP9X (UniProt Q93008)	-0.006	-0.041	-0.011	0.02	-0.117	-0.177	0.01	0.042	0.002	0.038
WAPL isoform 3 (UniProt Q7Z5K2)	-0.086	-0.002	-0.05	-0.072	-0.057	-0.339	0.125	0.054	-0.003	-0.056
UGGT1 (UniProt Q9NYU2)	-0.011	-0.027	0.001	0.001	-0.028	-0.007	-0.038	0.028	-0.003	0.023
TMEM9 (UniProt Q9P0T7)	0.076	0.039	0.012	-0.003	-0.07	-0.211	0.064	-0.042	0.067	-0.013
TRAPPC2L (UniProt Q9UL33)	-0.013	0.003	-0.004	-0.125	-0.11	-0.083	0.24	0.001	0.062	0.014
TMEM177 (UniProt Q53S58)	0.06	0.079	0.007	-0.068	-0.023	-0.131	0.045	-0.02	-0.007	0.028
VPS33B (UniProt Q9H267)	-0.049	-0.041	-0.068	0.057	-0.107	-0.178	0.098	0.156	0	0.049
WDR4 (UniProt P57081)	0.024	-0.052	0.022	-0.033	-0.003	-0.005	-0.072	-0.017	0.019	0.028
VPS53 isoform 4 (UniProt Q5VIR6)	-0.035	0.011	-0.046	-0.022	-0.101	-0.142	0.095	0.076	-0.032	0.036
UQCR10 (UniProt Q9UDW1)	0.036	0.019	-0.077	-0.05	-0.056	0.031	-0.127	-0.016	-0.008	0.057
TTC4 (UniProt O95801)	-0.058	-0.031	-0.052	0.168	-0.072	-0.119	0.024	-0.015	-0.001	0
WDR47 (UniProt O94967)	-0.089	0.055	0.028	-0.005	-0.03	0.028	-0.048	-0.017	0.024	0.015
TMEM223 (UniProt A0PJW6)	0.039	0.006	-0.101	-0.009	0.114	-0.063	0	-0.019	-0.087	0.042
UBE2S (UniProt Q16763)	-0.065	-0.035	-0.037	0.03	-0.034	0.018	0.125	-0.05	-0.004	-0.055
UBE2E3 (UniProt Q969T4)	0.106	-0.059	-0.027	0.069	-0.046	-0.08	-0.039	0.096	-0.019	0.066
TNNC2 (UniProt P02585)	0.042	0.012	0.004	-0.068	0	0.116	0.025	-0.067	-0.005	0.114
TRIP10 (UniProt Q15642)	0.007	0.002	0.009	0.001	0	-0.022	0.007	-0.007	-0.009	-0.02
UBC (UniProt P0CG48)	0.022	0.027	0.033	-0.064	0.008	0.167	0.296 (active)	0.042	-0.018	0.281 (active)
TXNRD1 (UniProt Q16881)	0.064	-0.035	-0.062	-0.088	-0.049	-0.013	-0.03	-0.042	-0.011	0.077
TMEM87B (UniProt Q96K49)	0.139	-0.084	-0.046	-0.086	-0.204	-0.39 (active)	-0.007	0.065	0.057	0.029
USP48 isoform 8 (UniProt Q86UV5)	-0.09	-0.071	-0.014	0.046	-0.207	-0.278	0.052	0.008	0.003	-0.101
TPM2 (UniProt P07951)	0.013	-0.018	0.027	0.059	-0.053	0.037	-0.163	-0.1	0.079	-0.103
VPS52 (UniProt Q8N1B4)	-0.057	0.068	0	0.05	-0.161	-0.02	0.088	0.048	-0.018	0.142
TRAPPC8 (UniProt Q9Y2L5)	-0.02	0.015	-0.02	0.011	-0.056	-0.071	0.044	0.072	0.002	0.003
UHRF1BP1 (UniProt Q6BDS2)	0.007	0.023	-0.034	-0.067	0.097	0.258 (active)	0.03	0.006	0.001	0.029
